Laboratory results published in PubChem BioAssay (EPA / NIEHS).
Several values for one entry are separate records, joined by “and”; a condition that tells them apart may be missing. Equal entries are not always repeated. Some compounds were tested as several samples or in several runs, with calls that do not always agree. Activity calls are given as the source filed them. How the source made its calls: active means hit-call score of the fitted dose curve at least 0.9, where 1 is the maximum; inactive means score below 0.9.

Experiments:
[1] = read-out: Interleukin-8 (IL8), CXCL8 (gene 3576); assay: BSK_MyoF_IL8: BioMAP Diversity Plus: MyoF Assay for Interleukin-8 (IL8) Biomarker Activity (AID 2284261); details: primary human lung fibroblasts
In short: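 IL-8 levels were measured by ELISA in human lung fibroblasts harvested 24 h after compound addition. Responses were analysed as gain of signal over the DMSO baseline.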

CD90, THY1 (gene 7070) = assay: BSK_BF4T_CD90: BioMAP Diversity Plus: BF4T Assay for CD90 Biomarker Activity (AID 2284262); details: primary human bronchial epithelial cells with fibroblasts
In short: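 CD90 levels by ELISA after 24 h treatment of human bronchial epithelial cell/dermal fibroblast cultures, analysed versus DMSO. Overt cytotoxicity checked in parallel cultures by sulforhodamine B staining.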

[2] = read-out: Interleukin-8 (IL8), CXCL8 (gene 3576); assay: BSK_BF4T_IL8: BioMAP Diversity Plus: BF4T Assay for Interleukin-8 (IL8) Biomarker Activity (AID 2284263); details: primary human bronchial epithelial cells with fibroblasts
In short: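 Human bronchial epithelial cells with dermal fibroblasts co-culture; IL-8 measured by ELISA 24 hours after dosing, fitted vs DMSO. Cytotoxicity tracked in parallel cultures by SRB total-protein staining.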

[3] = read-out: Interleukin-1 alpha (IL1a), IL1A (gene 3552); assay: BSK_BF4T_IL1a: BioMAP Diversity Plus: BF4T Assay for Interleukin-1 alpha (IL1a) Biomarker Activity (AID 2284264); details: primary human bronchial epithelial cells with fibroblasts
In short: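 ELISA read-out of IL-1α from bronchial epithelial cell/dermal fibroblast co-cultures 24 h after compound addition. Increases scored against DMSO negative control. Cytotoxicity monitored by sulforhodamine B staining of parallel cultures.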

Decorin, DCN (gene 1634) = assay: BSK_MyoF_Decorin: BioMAP Diversity Plus: MyoF Assay for Decorin Biomarker Activity (AID 2284265); details: primary human lung fibroblasts
In short: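 Compound is added to lung fibroblast cultures; cells incubate 24 h; decorin is then measured by ELISA; the response is analysed upward against DMSO controls.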

KRT18 (gene 3875) = assay: BSK_BF4T_Keratin818: BioMAP Diversity Plus: BF4T Assay for Keratin 818 Biomarker Activity (AID 2284266); details: primary human bronchial epithelial cells with fibroblasts
In short: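 Keratin 8/18 levels quantified by ELISA after 24 h chemical treatment of bronchial epithelial cell/dermal fibroblast co-cultures, fitted in positive direction relative to DMSO. Parallel SRB staining tracks overt cytotoxicity.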

[4] = BSK_MyoF_SRB: Viability Assessment in the BioMAP Diversity Plus: MyoF Assay (AID 2284267); details: primary human lung fibroblasts;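 further: total protein by SRB absorbance in parallel cultures as cytotoxicity measure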
In short: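 Cytotoxicity read-out: after 10% TCA fixation, parallel human lung fibroblast cultures were stained with 0.1% SRB at 24 h post-dosing and read at 560 nm; DMSO served as baseline.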

[5] = read-out: Matrix Metallopeptidase 1 (MMP1), MMP1 (gene 4312); assay: BSK_MyoF_MMP1: BioMAP Diversity Plus: MyoF Assay for Matrix Metallopeptidase 1 (MMP1) Biomarker Activity (AID 2284268); details: primary human lung fibroblasts
In short: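 Lung fibroblast cultures were dosed with test chemicals and, after 24 h, MMP1 levels were measured by ELISA; responses were referenced to DMSO and analysed for increases.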

[6] = read-out: TIMP metallopeptidase inhibitor 1 (TIMP1), TIMP1 (gene 7076); assay: BSK_MyoF_TIMP1: BioMAP Diversity Plus: MyoF Assay for TIMP metallopeptidase inhibitor 1 (TIMP1) Biomarker Activity (AID 2284269); details: primary human lung fibroblasts
In short: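 ELISA read-out of TIMP-1 from primary human lung fibroblast cultures 24 h after compound dosing; gain of signal relative to DMSO vehicle baseline defines activity.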

[7] = read-out: Matrix Metallopeptidase 1 (MMP1), MMP1 (gene 4312); assay: BSK_BF4T_MMP1: BioMAP Diversity Plus: BF4T Assay for Matrix Metallopeptidase 1 (MMP1) Biomarker Activity (AID 2284270); details: primary human bronchial epithelial cells with fibroblasts
In short: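 MMP-1 quantified by ELISA in primary human bronchial epithelial/dermal fibroblast co-cultures, 24 hours post-dosing, with DMSO as baseline; parallel sulforhodamine B staining (560 nm) tracks overt cytotoxicity.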

[8] = read-out: Matrix Metallopeptidase 3 (MMP3), MMP3 (gene 4314); assay: BSK_BF4T_MMP3: BioMAP Diversity Plus: BF4T Assay for Matrix Metallopeptidase 3 (MMP3) Biomarker Activity (AID 2284271); details: primary human bronchial epithelial cells with fibroblasts
In short: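 MMP-3 level read by ELISA after 24 h chemical exposure of bronchial epithelial cell/dermal fibroblast co-cultures, fitted upward relative to DMSO. Parallel cultures stained with 0.1% SRB after TCA fixation gauge overt cytotoxicity.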

[9] = read-out: Tissue plasminogen activator (tPA), PLAT (gene 5327); assay: BSK_BF4T_tPA: BioMAP Diversity Plus: BF4T Assay for Tissue plasminogen activator (tPA) Biomarker Activity (AID 2284272); details: primary human bronchial epithelial cells with fibroblasts
In short: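 tPA level quantified by ELISA at 24 h post-treatment in bronchial epithelial/dermal fibroblast co-cultures, gain of signal scored against DMSO baseline. Parallel cultures stained with 0.1% SRB (560 nm) to flag overt cytotoxicity.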

[10] = read-out: Plasminogen Activator Inhibitor-1 (PAI1), SERPINE1 (gene 5054); assay: BSK_BF4T_PAI1: BioMAP Diversity Plus: BF4T Assay for Plasminogen Activator Inhibitor-1 (PAI1) Biomarker Activity (AID 2284273); details: primary human bronchial epithelial cells with fibroblasts
In short: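 PAI-1 levels quantified by ELISA 24 h post-dosing in bronchial epithelial cell plus dermal fibroblast cultures. Signal gain referenced to DMSO baseline. Sulforhodamine B total-protein staining of parallel wells checked cytotoxicity.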

[11] = BSK_BF4T_SRB: Viability Assessment in the BioMAP Diversity Plus: BF4T Assay (AID 2284274); details: primary human bronchial epithelial cells with fibroblasts
In short: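 Cytotoxicity measured as total protein: cells fixed with 10% TCA, stained with 0.1% SRB, read at 560 nm. Bronchial epithelial/dermal fibroblast co-culture, 24 h after dosing, with positive-direction fitting relative to DMSO.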

[12] = read-out: urokinase Plasminogen Activator (uPA), PLAU (gene 5328); assay: BSK_BF4T_uPA: BioMAP Diversity Plus: BF4T Assay for urokinase Plasminogen Activator (uPA) Biomarker Activity (AID 2284275); details: primary human bronchial epithelial cells with fibroblasts
In short: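 uPA levels measured by ELISA at 24 hours in BF4T cultures (bronchial epithelial cells plus dermal fibroblasts) and compared with DMSO; cytotoxicity tracked in parallel cultures by sulforhodamine B staining.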

[13] = read-out: Matrix Metallopeptidase 9 (MMP9), MMP9 (gene 4318); assay: BSK_BF4T_MMP9: BioMAP Diversity Plus: BF4T Assay for Matrix Metallopeptidase 9 (MMP9) Biomarker Activity (AID 2284276); details: primary human bronchial epithelial cells with fibroblasts
In short: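 MMP-9 levels were measured by ELISA after 24 h exposure of bronchial epithelial cell/dermal fibroblast co-cultures, with DMSO as baseline. Parallel cultures were stained with 0.1% SRB after TCA fixation, read at 560 nm, to flag overt cytotoxicity.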

[14] = read-out: Interleukin-8 (IL8), CXCL8 (gene 3576); assay: BSK_IMphg_IL8: BioMAP Diversity Plus: IMphg Assay for Interleukin-8 (IL8) Biomarker Activity (AID 2284277); details: primary human endothelial cells with macrophages
In short: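 IL-8 levels were measured by ELISA 24 h after dosing in primary human venular endothelial cell–macrophage cultures, referenced to DMSO; parallel SRB staining monitored overt cytotoxicity.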

[15] = read-out: Intercellular Adhesion Molecule 1 (ICAM1), ICAM1 (gene 3383); assay: BSK_BE3C_ICAM1: BioMAP Diversity Plus: BE3C Assay for Intercellular Adhesion Molecule 1 (ICAM1) Biomarker Activity (AID 2284278); details: primary human bronchial epithelial cells
In short: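 ICAM-1 quantified by ELISA and fitted against DMSO baseline, 24 h post-dosing in BE3C cultures of primary human lung bronchial epithelial cells. Cytotoxicity checked in parallel cultures by total protein SRB staining.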

[16] = read-out: Interferon-inducible T-cell alpha chemoattractant (ITAC), CXCL11 (gene 6373); assay: BSK_BE3C_ITAC: BioMAP Diversity Plus: BE3C Assay for Interferon-inducible T-cell alpha chemoattractant (ITAC) Biomarker Activity (AID 2284279); details: primary human bronchial epithelial cells
In short: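 ELISA read-out of I-TAC after 24 h chemical dosing of human lung primary bronchial epithelial cells; gain-of-signal fit vs DMSO baseline. Parallel SRB total-protein staining (0.1% SRB, 10% TCA fixation, 560 nm) assessed cytotoxicity.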

[17] = read-out: Interleukin-8 (IL8), CXCL8 (gene 3576); assay: BSK_BE3C_IL8: BioMAP Diversity Plus: BE3C Assay for Interleukin-8 (IL8) Biomarker Activity (AID 2284280); details: primary human bronchial epithelial cells
In short: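 Measured at 24 h after treatment, IL-8 from human primary bronchial epithelial cells is determined by ELISA, and the response is modelled as increasing relative to DMSO negative control.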

Measured: AC50

C[N+](C)(C)CCCNS(=O)(=O)C(F)(F)C(F)(F)C(F)(F)C(F)(F)C(F)(F)C(F)(F)C(F)(F)C(F)(F)F
active: [3] 30 µM | Decorin, DCN (gene 1634) 9.66 µM and 11.2 µM | KRT18 (gene 3875) 26.5 µM and 5.95 µM | [4] 37.6 µM and 38.7 µM | [5] 49.2 µM and 41 µM | [8] 52.2 µM and 51.4 µM | [9] 8.18 µM and 7.16 µM | [13] 9.46 µM and 30 µM | [14] 43 µM and 30 µM | [17] 18.1 µM
inactive: [1] | CD90, THY1 (gene 7070) | [2] | [3] | [6] | [7] | [10] | [11] | [12] | [15] | [16]

Nc1nc(N)nc(-c2ccccc2)n1
inactive: [15] | [16] | [17]

C=CC(=O)OCCCCCCOC(=O)C=C
inactive: [1] | Decorin, DCN (gene 1634)
active: [4] 20 µM | [5] 4.83 µM | [6] 29.4 µM

O=C(Cl)c1c(Cl)c(Cl)c(C(=O)Cl)c(Cl)c1Cl
inactive: [1] | Decorin, DCN (gene 1634) | [4] | [5] | [6]

O=C1CCCCCCCCCCCN1
inactive: [1] | Decorin, DCN (gene 1634) | [4] | [5] | [6]

CC/C=C\C/C=C\C/C=C\CCCCCCCC(=O)OC
inactive: Decorin, DCN (gene 1634)
active: [1] 20 µM | [4] 10.4 µM | [5] 36.5 µM | [6] 20 µM

CCOC(=O)/C=C\C(=O)OCC
inactive: [1] | Decorin, DCN (gene 1634) | [4] | [5] | [6]

CCCCCCOC(=O)CCCCC(=O)OCCCCCC
inactive: [1] | Decorin, DCN (gene 1634) | [4] | [5] | [6]

CCCCCCCO
inactive: [1] | Decorin, DCN (gene 1634) | [4] | [5] | [6]

Oc1ccccc1Cc1ccccc1O
inactive: [15] | [16] | [17]

CC(C)C(=O)OCCc1ccccc1
inactive: [15] | [16] | [17]

CCC1(C)C(=O)N(Cl)C(=O)N1Cl (stereo not drawn)
inactive: [1] | Decorin, DCN (gene 1634) | [4] | [5] | [6]

C=CC(=O)NC(C)(C)C
inactive: [1] | Decorin, DCN (gene 1634) | [4] | [5] | [6]

CCCCCCCCCCCC(C)=O
inactive: [1] | Decorin, DCN (gene 1634) | [4] | [5] | [6]

CCCCC1C(=O)N(c2ccccc2)N(c2ccccc2)C1=O
inactive: [1] | Decorin, DCN (gene 1634) | [4] | [5] | [6]

COc1ccc(C(=O)c2ccccc2)c(O)c1
inactive: [1] | Decorin, DCN (gene 1634) | [4] | [5] | [6]

c1ccc(Nc2cccc3ccccc23)cc1
inactive: [15] | [17]
active: [15] 12.7 µM | [16] 27.2 µM and 30.3 µM

CCCCCCCCCCCC(=O)N(C)CC(=O)O
inactive: [15] | [16] | [17]

O=C(Oc1ccccc1)c1ccccc1C(=O)Oc1ccccc1
inactive: [1] | Decorin, DCN (gene 1634) | [4] | [5] | [6]

CC(C)c1cccc(C(C)C)c1N
inactive: [1] | Decorin, DCN (gene 1634) | [4] | [5] | [6]

CC(CCC(=O)O)(c1ccc(O)cc1)c1ccc(O)cc1
inactive: [15] | [16] | [17]

c1ccc2sc(SSN3CCOCC3)nc2c1
active: [4] 31.5 µM | [5] 4.91 µM | [6] 31.5 µM
inactive: [1] | Decorin, DCN (gene 1634)

Cc1c(O)cccc1O
inactive: [1] | Decorin, DCN (gene 1634) | [4] | [5] | [6]

CCCC(C)C(=O)OCC (stereo not drawn)
inactive: [15] | [16] | [17]

CCOC(=O)C1=NOC(c2ccccc2)(c2ccccc2)C1
inactive: [1] | Decorin, DCN (gene 1634) | [4] | [5] | [6]

Oc1c(Cl)cc(Cl)c(Cl)c1Cl
inactive: [1] | [5]
active: Decorin, DCN (gene 1634) 37.4 µM | [4] 26.6 µM | [6] 33 µM

CC/C=C\CCOC(=O)c1ccccc1O
active: Decorin, DCN (gene 1634) 20 µM | [4] 37 µM | [6] 35.5 µM
inactive: [1] | [5]

C=CCCCCCCCCC=O
inactive: [1] | Decorin, DCN (gene 1634) | [4] | [5] | [6]

COC(OC)(C(=O)c1ccccc1)c1ccccc1
inactive: [1] | Decorin, DCN (gene 1634) | [4] | [5] | [6]
